# Records with an inconclusive call do not appear. A call without a number means that no potency is given here. Values without a mark were called inactive. Calls of active or inactive are those of the source. The call rests on the fitted dose curve.
# Test: qHTS assay for small molecule agonists of the p53 signaling pathway - cell viability (AID 651633); further: nearly all actives have a fitted effect of over 30% in size
# Conditions: p53RE-bla HCT-116 viability, ATP luminescence, 16 h; series mostly up to 83.3 µM
# Summary of the method: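 p53RE-bla cells, seeded at 4,000 per well and rested 5 h at 37 C/5% CO2, received compounds in DMSO for 16 h at 37 C. CellTiter-Glo was then added, and luminescence was read after 30 min at room temperature to gauge cytotoxicity.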
# Potency means the concentration at half of the fitted maximal effect.
row,Compound,Potency
1,O=C(O)[C@H](O)[C@@H](O)[C@H](O[C@@H]1O[C@H](CO)[C@H](O)[C@H](O)[C@H]1O)[C@H](O)CO,inactive
2,COc1cc(/C=C/c2ccccc2)oc(=O)c1,inactive
3,NC(=S)NC(N)=S,inactive
4,CC(=O)c1ccc(C(C)=O)cc1,inactive
5,Cc1ccc(C(=O)O)cc1,inactive
6,CCC(CC)(CC(=O)Nc1cccc(/C=C/c2nc(C3CCC3)cs2)c1)C(=O)O,inactive
7,C=CC(=O)Nc1cc2c(Nc3ccc(F)c(Cl)c3)ncnc2cc1OCCCN1CCOCC1,29.8 µM (active)
8,CCC(COC(=O)CCS)(COC(=O)CCS)COC(=O)CCS,inactive
9,Nc1ccc(C(=O)O)c(O)c1,inactive
10,O=C(Oc1ccccc1)Oc1ccccc1,inactive
11,O=[N+]([O-])c1ccc(O)cc1C(F)(F)F,inactive
12,O=C(O)c1cc(=O)c2ccccc2o1,inactive
13,CC1=Nc2ccccc2C1(C)C,inactive
14,CCCCC(CC)CN1CN(CC(CC)CCCC)CC(C)(N)C1 (stereo not given),inactive

# Test: qHTS assay for small molecules that induce genotoxicity in human embryonic kidney cells expressing luciferase-tagged ATAD5 - cell viability (AID 651634); further: nearly all actives have a fitted effect of over 25% in size
# Conditions: HEK293T ATAD5-luc cells viability, CellTiter-Fluor, 15.5 h; series mostly up to 83.3 µM
# Summary of the method: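 Cells (HEK293T, luciferase-tagged ATAD5) are seeded at 2,000 per well, dosed with compound or DMSO vehicle, and incubated 15.5 hr at 37C and 5% CO2. CellTiter-Fluor is added for 30 min before fluorescence is measured.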
Compound,Potency,"activity, negative = cytotoxicity"
O=C(O)[C@H](O)[C@@H](O)[C@H](O[C@@H]1O[C@H](CO)[C@H](O)[C@H](O)[C@H]1O)[C@H](O)CO,inactive,
Cc1c2ccccc2c(C)c2c1ccc1ccccc12,inactive,
NC[C@H]1O[C@H](O[C@H]2[C@H](O[C@@H]3O[C@H](CO)[C@@H](O)[C@H]3O)C(O)[C@H](N)C[C@@H]2N)[C@H](N)[C@@H](O)[C@@H]1O (stereo not given in full),inactive,
O=C(O)Cc1ccccc1Nc1c(Cl)cccc1Cl,inactive,
CC(C)CCCCCOC(=O)CCS,inactive,
COc1cc(/C=C/c2ccccc2)oc(=O)c1,inactive,
CCO[Si](OCC)(OCC)OCC,inactive,
CCCCC(CC)COC(=O)CCCCC(=O)OCc1ccccc1 (stereo not given),inactive,
NC(=S)NC(N)=S,inactive,
CC(=O)c1ccc(C(C)=O)cc1,inactive,
Cc1ccc(C(=O)O)cc1,inactive,
CCC(CC)(CC(=O)Nc1cccc(/C=C/c2nc(C3CCC3)cs2)c1)C(=O)O,inactive,
CCOC(=O)NNc1ccc(N(CC)CC(C)O)nn1 (stereo not given),inactive,
C=CC(=O)Nc1cc2c(Nc3ccc(F)c(Cl)c3)ncnc2cc1OCCCN1CCOCC1,10.6 µM (active),
CCN(CC)c1ccc2c(-c3ccc(S(=O)(=O)O)cc3S(=O)(=O)[O-])c3ccc(=[N+](CC)CC)cc-3oc2c1,25.1 µM (active),
Cc1cccc2cccnc12,inactive,
c1ccsc1,inactive,
O=S(=O)(O)c1ccc(Nc2nc(Nc3ccc(/C=C/c4ccc(Nc5nc(Nc6ccc(S(=O)(=O)O)cc6)nc(N(CCO)CCO)n5)cc4S(=O)(=O)O)c(S(=O)(=O)O)c3)nc(N(CCO)CCO)n2)cc1,inactive,

Compound,Potency,"activity, negative = cytotoxicity"
CC(C)(C)CC(C)(C)c1ccc(Nc2ccc(C(C)(C)CC(C)(C)C)cc2)cc1,,13.9% [at 8.08 µM]
CC(C)=CCC1=C(O)c2ccccc2C(=O)C1=O,54.2 µM (active),
ClCCl,inactive,
CCCCNS(=O)(=O)c1ccc(C)cc1,inactive,
CC(CO)Oc1ccccc1 (stereo not given),inactive,
C=C(CC)C(=O)c1ccc(OCC(=O)O)c(Cl)c1Cl,inactive,
CCC(COC(=O)CCS)(COC(=O)CCS)COC(=O)CCS,inactive,
O=C(O)c1cccc(C(F)(F)F)c1,inactive,
O=C(O)CCN(C1(C(=O)NO)CCCC1)S(=O)(=O)c1ccc(Oc2ccc(F)cc2)cc1,inactive,
Nc1ccc(C(=O)O)c(O)c1,inactive,
C[C@H]1NCc2cc(-c3ccc4c(=O)c(C(=O)O)cn(C5CC5)c4c3OC(F)F)ccc21,inactive,
O=C(Oc1ccccc1)Oc1ccccc1,inactive,
O=[N+]([O-])c1ccc(O)cc1C(F)(F)F,27.3 µM (active),
COC(=O)Nc1nc2ccc(C(=O)c3ccccc3)cc2[nH]1,inactive,
O=C(O)c1cc(=O)c2ccccc2o1,inactive,
CC1=Nc2ccccc2C1(C)C,inactive,
CCCCCCCC/C=C\CCCCCCCCN,inactive,
CCCCC(CC)CN1CN(CC(CC)CCCC)CC(C)(N)C1 (stereo not given),inactive,
